Out of some 48,000 compounds screened, about 13,000 (27%) showed an effect of 50% or more. Some of the results follow.
tested on: Wolbachia pipientis; assay: Anti-Wolbachia Cell-Based Screen; format: functional; set-up: scale not given: in the data most compounds retested in dose-response had high values; details: 5 µM

| Structure (SMILES) | Percent Effect [%] |
| --- | --- |
| CCN(CC)Cc1cc(C(=O)N2CCCC(O)(CO)C2)c(C)o1 (stereo not drawn) | 4.357 |
| Cc1ccc(C(=O)N(C)S(C)(=O)=O)cc1Cl | -6.894 |
| CCCn1cnnc1CNC(=O)CC1C(=O)NCCN1CC(C)(C)C (stereo not drawn) | 2.919 |
| Cc1cnc(C)c(N2CCCC(CC3CC3)(C(=O)O)C2)n1 (stereo not drawn) | 0.08182 |
| CCC(C)(NCc1ncc(C(C)C)o1)c1nccs1 (stereo not drawn) | -9.094 |
| Cc1cnccc1CN(C)C(=O)c1ccc(Cn2cnnn2)cc1 | -17.07 |
| O=C1CCOC[C@]2(CN(Cc3ccccc3)C[C@H]2c2cccc(F)c2)N1 | 100.5 |
| Cc1cc(C)nc(NC2CCOC3(CCCC3)C2)n1 (stereo not drawn) | -13.03 |
| Cc1nc(CC(=O)N2CCC(Nc3cccnn3)CC2)cs1 | 10.36 |
| CCCNc1ccc(C(=O)NCCc2ccc(Cl)cc2)cn1 | 106.9 |
| COCCCNC(=O)c1cn(C(C)C)cc2c(=O)[nH]nc1-2 | 104.5 |
| Cc1ccnc(N2CCC(OCCN3CCCCC3)C2)n1 (stereo not drawn) | 14.04 |
| Cc1nnc(CN(C)CC(=O)N2CCCC(C)CC2)n1C (stereo not drawn) | -6.061 |
| CCNC(=O)[C@@H]1C[C@H](N)CN1C(=O)Cc1cc(C)ccc1C | -8.677 |
| CN(C)C(=O)c1cc2ncc(C(=O)NC3CC3)cc2n1C | 122.1 |
| COc1cccc(CN2CCCC(Cn3nc(C)nc3C)C2)c1 (stereo not drawn) | 103.7 |
| Cc1nc(-c2ccc(S(=O)(=O)N3CCSC3)cc2)co1 | -2.878 |
| Nc1cc2c(nn1)CCN(C(=O)c1ccc(Oc3cccnc3)cc1)C2 | 5.491 |
| Cc1cc(C)n(CC2CCCN2Cc2ccc(F)cc2C#N)n1 (stereo not drawn) | -16.28 |
| CN(C)C(C(=O)N1Cc2ccccc2C1)c1ccccc1F (stereo not drawn) | -6.272 |
| CS(=O)(=O)Cc1cccc(C(=O)NCC2Cc3ccccc3O2)c1 (stereo not drawn) | -6.812 |
| Cc1ccc(CN2C[C@@H](N(C)C)[C@H]3OCCC[C@H]32)o1.O=C(O)C(F)(F)F.O=C(O)C(F)(F)F | -10.94 |
| Cc1cccc(C(=O)NCCNS(=O)(=O)c2cccs2)c1C | -10.16 |

| Structure (SMILES) | Percent Effect [%] |
| --- | --- |
| Cc1nc(O)ccc1C(=O)N1CCCC1c1nc(-c2ccccc2)n[nH]1 (stereo not drawn) | -6.533 |
| COCC1CN(C(=O)Nc2cc(Cl)cc(Cl)c2)CCO1 (stereo not drawn) | -11.38 |
| CCN1CC(c2ccccc2)CC2(CCN(Cc3ncc[nH]3)CC2)C1 (stereo not drawn) | -4.226 |
| CC(C)c1nc(C(=O)N(C)c2ccc(Br)cn2)cs1 | -16 |
| Cc1ccc(CN2CC[C@H]3CO[C@H](CN4CCN(C)CC4)[C@H]3C2)o1.O=C(O)C(F)(F)F.O=C(O)C(F)(F)F.O=C(O)C(F)(F)F | -46.51 |
| Cn1cc(C(=O)CC2CCCN2C(=O)c2ccncc2F)cn1 (stereo not drawn) | 96.19 |
| Cc1ccc(C(=O)N2CCCC2c2nnc3n2CCCCC3)o1 (stereo not drawn) | -4.034 |
| O=C(c1ccsc1)N1CCc2c(COCc3ccncc3)cncc2C1 | 6.158 |
| N#Cc1ccc(CN2CCC(CCc3ccc(O)cc3)CC2)cc1 | -49.48 |
| Cc1n[nH]c(C2CN(C(=O)c3cc(C4CC4)on3)CCO2)n1 (stereo not drawn) | 119.9 |
| COCCC(=O)NCc1ccc(-c2ccccc2C(=O)O)cn1 | 105.5 |
| CCOCCCNC(=O)CN(c1ccc(F)c(F)c1)S(C)(=O)=O | 103.3 |
| Cc1cnn(C2CCCN(C(=O)CCc3nccs3)C2)c1 (stereo not drawn) | -0.76 |
| CCCOc1cc(CNC(=O)Nc2cccnc2N2CCCC2)ccn1 | 3.924 |
| O=C(O)C(F)(F)F.O=C(O)C(F)(F)F.O=C(c1ccncc1)N1CC[C@@H]2CN(C3CCOCC3)CCO[C@@H]2C1 | 103.2 |
| Cc1ccc(CC(=O)N2Cc3nccn3CC(Cn3cccn3)C2)cc1 (stereo not drawn) | -9.367 |
| COc1cccc2c1OCC(C(=O)N1CCC(NS(C)(=O)=O)CC1)C2 (stereo not drawn) | 16.61 |
| Cc1nc(NC(=O)N2CCCC(N(C)C)C2)nn1C (stereo not drawn) | -14.3 |
| CS(=O)(=O)N1CCN(C(=O)c2cnn3c2OCCC3)CC1 | 124.7 |
| Cc1ccc(C(CNCc2cccnc2)N2CCOCC2)s1 (stereo not drawn) | 5.338 |
| CN(C)C1CC2(CCN(C(=O)C3(C#N)CC3)CC2)c2ccccc21.O=C(O)C(F)(F)F (stereo not drawn) | 5.959 |
| Cc1cnccc1-n1nc(C(C)C)nc1CS(C)(=O)=O | -11.94 |
| COCCNC(=O)NCCCOC1CCCc2ccccc21 (stereo not drawn) | -3.457 |

| Structure (SMILES) | Percent Effect [%] |
| --- | --- |
| Nc1cc(-c2ccc(C(=O)O)cc2O)c2cc[nH]c2n1 | 1.335 |
| CN(C)CCN1CCOCC2(C1)CN(Cc1ccco1)CCO2.O=C(O)C(F)(F)F.O=C(O)C(F)(F)F.O=C(O)C(F)(F)F (stereo not drawn) | 27 |
| Cc1noc(Cl)c1CC(=O)N1CCCC(n2cccn2)C1 (stereo not drawn) | -0.9782 |
| COc1cc(N2CCCC(c3nccn3Cc3cscn3)C2)nc(N)n1 (stereo not drawn) | 2.098 |
| CCN(CC)CCNC(=O)CCc1c(C)nn(-c2cccc(Cl)c2)c1C | 114.7 |
| c1ccc2sc(CN3CCOC(Cn4cccn4)C3)nc2c1 (stereo not drawn) | 18.8 |
| CC(C)=CCN1CC2(CCN(C(=O)CCn3ccnc3C)CC2)CC1=O | 86.66 |
| O=S1(=O)CCC(c2nc(-c3cccc(Br)c3)no2)C1 (stereo not drawn) | -8.148 |
| C[C@H](O)CNc1cc(-c2ccccc2)ncn1 | 111.5 |
| CCc1ccc(C(=O)N2CCN(CCS(C)(=O)=O)CC2)o1 | -5.31 |
| CCc1nc(C2CCCN(C(=O)c3ccc(OC(C)C)nc3)C2)no1 (stereo not drawn) | 4.592 |
| COc1ccc(-c2noc(C(=O)NCCN3CCCCC3)n2)cc1OC | -3.645 |
| Cc1occc(=O)c1OCc1noc(C(=O)NCC2CC2)n1 | 118 |
| Cc1ccnc(C2CN(Cc3ccc(-c4ccccc4C(=O)O)o3)C2)n1 | 103.2 |
| O=C(C1CCOCC1)N1CCN(CC2CC2)c2ncccc2C1 | -9.379 |
| C=C1C(C)(C)[C@H]2CC[C@]1(C(=O)N1CCC(Cn3cc(CO)nn3)CC1)C2 | 87.91 |
| COc1cccc(N2CC3(CCN(c4ccc(C)nn4)C3)CC2=O)c1 (stereo not drawn) | 3.863 |
| Cc1nc(C)n(CC2CN(CCc3ccccc3Cl)CCO2)n1 (stereo not drawn) | -35.87 |
| Cc1cccc(CN2CCC3(CCCN(C(=O)N(C)C)C3)C2=O)n1.O=C(O)C(F)(F)F (stereo not drawn) | -4.614 |
| CN1CC2(COCCN(C(=O)c3ccco3)C2)OCC1=O (stereo not drawn) | -13.58 |
| CCc1noc(C(C)N(C)Cc2cc(Br)ccc2OC)n1 (stereo not drawn) | 1.676 |
| CCc1nnc(CN(CC)C(=O)CCc2scnc2C)o1 | -3.701 |
